Experimental data from the supplement of paper PMC4022240.
± gives the standard deviation.

Experiments:
Assay in all cases: peptide microarray binding signal (635 nm), min-max normalized on array (fraction of array maximum); higher = stronger binding
Settings in all cases: peptide region: H3 5-17
[1] = biological target: T1, HaloTag-ATRX ADD domain (163-292)
T1 chain: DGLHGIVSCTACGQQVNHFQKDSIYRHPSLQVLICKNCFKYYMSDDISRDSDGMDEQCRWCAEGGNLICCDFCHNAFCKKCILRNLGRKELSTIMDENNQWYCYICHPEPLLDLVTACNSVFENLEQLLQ
Procedure, shortened: (§1)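 Two probe formats were used for 1 h at 4°C: biotin-labelled HaloTag reader fusions (10 nM to 1 μM) with streptavidin-Alexa Fluor 647, and rabbit histone antibodies (1:10,000 to 1:2,000) with anti-rabbit Alexa 647. Both were applied to nitrocellulose arrays of histone 13-mer peptide–cellulose conjugates printed in triplicate with a Cy3 tracer and blocked overnight at 4°C. Signal was read at 635 nm and misprints at 532 nm on an Axon GenePix 4000B. Binding signal is expressed as the triplicate-spot mean intensity, min-max scaled for each library.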

[2] = biological target: HaloTag-ING2 PHD (mouse Ing2 200-280)
Procedure, shortened: as §1

[3] = biological target: anti-H3K4me3 antibody ab8580
Procedure, shortened: as §1

[4] = biological target: anti-H3K9me3 antibody ab8898
Procedure, shortened: as §1

[5] = peptide modifications: H3K9me3 H3K14me1, binder concentration: 1:2,000 dilution
[6] = peptide modifications: H3K9me3 H3K14me1, binder concentration: 1:10,000 dilution
[7] = peptide modifications: H3K9me3 H3K14me2, binder concentration: 1:2,000 dilution
[8] = peptide modifications: H3K9me3 H3K14me2, binder concentration: 1:10,000 dilution
[9] = peptide modifications: H3K9me3 H3K14me3, binder concentration: 1:2,000 dilution
[10] = peptide modifications: H3K9me3 H3K14me3, binder concentration: 1:10,000 dilution
[11] = peptide modifications: H3K9me3 H3S10ph, binder concentration: 1:2,000 dilution
[12] = peptide modifications: H3K9me3 H3S10ph, binder concentration: 1:10,000 dilution
[13] = peptide modifications: H3K9me3 H3T11ph, binder concentration: 1:2,000 dilution
[14] = peptide modifications: H3K9me3 H3T11ph, binder concentration: 1:10,000 dilution
[15] = peptide modifications: H3K14ac, binder concentration: 1:2,000 dilution
[16] = peptide modifications: H3K14ac, binder concentration: 1:10,000 dilution
[17] = peptide modifications: H3K14me1, binder concentration: 1:2,000 dilution
[18] = peptide modifications: H3K14me1, binder concentration: 1:10,000 dilution
[19] = peptide modifications: H3K14me2, binder concentration: 1:2,000 dilution
[20] = peptide modifications: H3K14me2, binder concentration: 1:10,000 dilution
[21] = peptide modifications: H3K14me3, binder concentration: 1:2,000 dilution
[22] = peptide modifications: H3K14me3, binder concentration: 1:10,000 dilution
[23] = peptide modifications: H3R8cit H3K9ac, binder concentration: 1:2,000 dilution
[24] = peptide modifications: H3R8cit H3K9ac, binder concentration: 1:10,000 dilution

QTARKSTGGKAPR [H3 5-17 Q T A R Kme3 S T G G Kme A P R]
peptide microarray binding signal ([1]; peptide modifications: H3K9me3 H3K14me1, binder concentration: 50 nM): 0.00285 ± 0.00016
peptide microarray binding signal ([1]; peptide modifications: H3K9me3 H3K14me1, binder concentration: 500 nM): 0.00524 ± 0.00015
peptide microarray binding signal ([2]; peptide modifications: H3K9me3 H3K14me1, binder concentration: 10 nM): 0.00406 ± 0.00024
peptide microarray binding signal ([2]; peptide modifications: H3K9me3 H3K14me1, binder concentration: 100 nM): 0.0116 ± 0.00073
peptide microarray binding signal [3, 5]: 0.00483 ± 0.00038
peptide microarray binding signal [3, 6]: 0.00251 ± 9.7e-05
peptide microarray binding signal [4, 5]: 0.175 ± 0.043
peptide microarray binding signal [4, 6]: 0.0981 ± 0.043

QTARKSTGGKAPR [H3 5-17 Q T A R Kme3 S T G G Kme2 A P R]
peptide microarray binding signal ([1]; peptide modifications: H3K9me3 H3K14me2, binder concentration: 50 nM): 0.0125 ± 0.00061
peptide microarray binding signal ([1]; peptide modifications: H3K9me3 H3K14me2, binder concentration: 500 nM): 0.0226 ± 0.0018
peptide microarray binding signal ([2]; peptide modifications: H3K9me3 H3K14me2, binder concentration: 10 nM): 0.0179 ± 0.0015
peptide microarray binding signal ([2]; peptide modifications: H3K9me3 H3K14me2, binder concentration: 100 nM): 0.0366 ± 0.016
peptide microarray binding signal [3, 7]: 0.117 ± 0.017
peptide microarray binding signal [3, 8]: 0.082 ± 0.012
peptide microarray binding signal [4, 7]: 0.869 ± 0.044
peptide microarray binding signal [4, 8]: 1 ± 0.084

QTARKSTGGKAPR [H3 5-17 Q T A R Kme3 S T G G Kme3 A P R]
peptide microarray binding signal ([1]; peptide modifications: H3K9me3 H3K14me3, binder concentration: 50 nM): 0.00721 ± 0.00063
peptide microarray binding signal ([1]; peptide modifications: H3K9me3 H3K14me3, binder concentration: 500 nM): 0.00614 ± 0.00023
peptide microarray binding signal ([2]; peptide modifications: H3K9me3 H3K14me3, binder concentration: 10 nM): 0.00549 ± 0.00022
peptide microarray binding signal ([2]; peptide modifications: H3K9me3 H3K14me3, binder concentration: 100 nM): 0.00609 ± 0.00036
peptide microarray binding signal [3, 9]: 0.0344 ± 0.0088
peptide microarray binding signal [3, 10]: 0.0374 ± 0.015
peptide microarray binding signal [4, 9]: 0.241 ± 0.054
peptide microarray binding signal [4, 10]: 0.261 ± 0.13

QTARKSTGGKAPR [H3 5-17 Q T A R Kme3 Sph T G G K A P R]
peptide microarray binding signal ([1]; peptide modifications: H3K9me3 H3S10ph, binder concentration: 50 nM): 0.005862 ± 5.4e-05
peptide microarray binding signal ([1]; peptide modifications: H3K9me3 H3S10ph, binder concentration: 500 nM): 0.0171 ± 0.00064
peptide microarray binding signal ([2]; peptide modifications: H3K9me3 H3S10ph, binder concentration: 10 nM): 0.00358 ± 0.00073
peptide microarray binding signal ([2]; peptide modifications: H3K9me3 H3S10ph, binder concentration: 100 nM): 0.0227 ± 0.0053
peptide microarray binding signal [3, 11]: 0.00466 ± 0.0006
peptide microarray binding signal [3, 12]: 0.00913 ± 0.0042
peptide microarray binding signal [4, 11]: 0.362 ± 0.11
peptide microarray binding signal [4, 12]: 0.273 ± 0.078

QTARKSTGGKAPR [H3 5-17 Q T A R Kme3 S Tph G G K A P R]
peptide microarray binding signal ([1]; peptide modifications: H3K9me3 H3T11ph, binder concentration: 50 nM): 0.00737 ± 0.0032
peptide microarray binding signal ([1]; peptide modifications: H3K9me3 H3T11ph, binder concentration: 500 nM): 0.00981 ± 0.0012
peptide microarray binding signal ([2]; peptide modifications: H3K9me3 H3T11ph, binder concentration: 10 nM): 0.00352 ± 0.00053
peptide microarray binding signal ([2]; peptide modifications: H3K9me3 H3T11ph, binder concentration: 100 nM): 0.00539 ± 0.0012
peptide microarray binding signal [3, 13]: 0.00485 ± 0.00012
peptide microarray binding signal [3, 14]: 0.00747 ± 0.0029
peptide microarray binding signal [4, 13]: 0.215 ± 0.078
peptide microarray binding signal [4, 14]: 0.229 ± 0.095

QTARKSTGGKAPR [H3 5-17 Q T A R K S T G G Kac A P R]
peptide microarray binding signal ([1]; peptide modifications: H3K14ac, binder concentration: 50 nM): 0.01348 ± 6.3e-05
peptide microarray binding signal ([1]; peptide modifications: H3K14ac, binder concentration: 500 nM): 0.0307 ± 0.0021
peptide microarray binding signal ([2]; peptide modifications: H3K14ac, binder concentration: 10 nM): 0.0491 ± 0.007
peptide microarray binding signal ([2]; peptide modifications: H3K14ac, binder concentration: 100 nM): 0.0789 ± 0.0089
peptide microarray binding signal [3, 15]: 0.0163 ± 0.0012
peptide microarray binding signal [3, 16]: 0.0226 ± 0.0018
peptide microarray binding signal [4, 15]: 0.0103 ± 0.00042
peptide microarray binding signal [4, 16]: 0.00657 ± 0.0006

QTARKSTGGKAPR [H3 5-17 Q T A R K S T G G Kme A P R]
peptide microarray binding signal ([1]; peptide modifications: H3K14me1, binder concentration: 50 nM): 0.0197 ± 0.00048
peptide microarray binding signal ([1]; peptide modifications: H3K14me1, binder concentration: 500 nM): 0.047 ± 0.0024
peptide microarray binding signal ([2]; peptide modifications: H3K14me1, binder concentration: 10 nM): 0.0957 ± 0.02
peptide microarray binding signal ([2]; peptide modifications: H3K14me1, binder concentration: 100 nM): 0.0987 ± 0.016
peptide microarray binding signal [3, 17]: 0.0306 ± 0.0089
peptide microarray binding signal [3, 18]: 0.0289 ± 0.0032
peptide microarray binding signal [4, 17]: 0.0125 ± 0.0013
peptide microarray binding signal [4, 18]: 0.0104 ± 0.0012

QTARKSTGGKAPR [H3 5-17 Q T A R K S T G G Kme2 A P R]
peptide microarray binding signal ([1]; peptide modifications: H3K14me2, binder concentration: 50 nM): 0.00956 ± 0.00084
peptide microarray binding signal ([1]; peptide modifications: H3K14me2, binder concentration: 500 nM): 0.0335 ± 0.0014
peptide microarray binding signal ([2]; peptide modifications: H3K14me2, binder concentration: 10 nM): 0.0584 ± 0.011
peptide microarray binding signal ([2]; peptide modifications: H3K14me2, binder concentration: 100 nM): 0.077 ± 0.0071
peptide microarray binding signal [3, 19]: 0.044 ± 0.004
peptide microarray binding signal [3, 20]: 0.0224 ± 0.0035
peptide microarray binding signal [4, 19]: 0.0137 ± 0.00078
peptide microarray binding signal [4, 20]: 0.00715 ± 0.00071

QTARKSTGGKAPR [H3 5-17 Q T A R K S T G G Kme3 A P R]
peptide microarray binding signal ([1]; peptide modifications: H3K14me3, binder concentration: 50 nM): 0.00931 ± 0.00042
peptide microarray binding signal ([1]; peptide modifications: H3K14me3, binder concentration: 500 nM): 0.0186 ± 0.0016
peptide microarray binding signal ([2]; peptide modifications: H3K14me3, binder concentration: 10 nM): 0.0256 ± 0.00028
peptide microarray binding signal ([2]; peptide modifications: H3K14me3, binder concentration: 100 nM): 0.0377 ± 0.0028
peptide microarray binding signal [3, 21]: 0.0987 ± 0.029
peptide microarray binding signal [3, 22]: 0.0663 ± 0.0053
peptide microarray binding signal [4, 21]: 0.0574 ± 0.00077
peptide microarray binding signal [4, 22]: 0.0328 ± 0.0018

QTARKSTGGKAPR [H3 5-17 Q T A Rcit Kac S T G G K A P R]
peptide microarray binding signal ([1]; peptide modifications: H3R8cit H3K9ac, binder concentration: 50 nM): 0.0106 ± 0.00074
peptide microarray binding signal ([1]; peptide modifications: H3R8cit H3K9ac, binder concentration: 500 nM): 0.0249 ± 0.0053
peptide microarray binding signal ([2]; peptide modifications: H3R8cit H3K9ac, binder concentration: 10 nM): 0.0426 ± 0.0074
peptide microarray binding signal ([2]; peptide modifications: H3R8cit H3K9ac, binder concentration: 100 nM): 0.0673 ± 0.0053
peptide microarray binding signal [3, 23]: 0.0133 ± 0.0056
peptide microarray binding signal [3, 24]: 0.0146 ± 0.0065
peptide microarray binding signal [4, 23]: 0.0143 ± 0.0052
peptide microarray binding signal [4, 24]: 0.0112 ± 0.00045
